Assay results published in PubChem BioAssay AID2314 (National Center for Advancing Translational Sciences (NCATS), 2010).
The whole screen tested about 300,000 compounds, of which about 37,000 (12%) were called active. The entries come from a sample that favours actives as a whole. Values without a mark were called inactive. Rule as the data show it: active = max response mostly above about 13% (no sharp cut-off); inactive = mostly below about 14%.

Experiment: Cycloheximide Counterscreen for Small Molecule Inhibitors of Shiga Toxin; also: read at 38.3 µM for the half of the compounds with a filed dose; 0% is about no effect
Details: cell reporter, cycloheximide protein synthesis inhibition counterscreen; stronger effect = higher value

| SMILES | max response |
| --- | --- |
| COc1ccc(S(=O)(=O)N(C)CC(=O)N2CCCC2)cc1 | -3.08% |
| COc1ccc(CCNC(=S)NC(=O)/C=C/c2ccc(C)cc2)cc1OC | 9.56% |
| COc1ccc(OCC(=O)NNC(=O)c2ccc(-c3ccccc3)cc2)cc1 | -2.64% |
| CCC(=O)NC(=S)Nc1ccc(NC(=O)c2ccco2)c(Cl)c1 | 16.5% |
| c1ccc(C(c2ccccc2)N2CCN(Cc3nnnn3C3CCCCC3)CC2)cc1 | -1.95% |
| N#Cc1ccccc1NC(=O)COc1c(Br)cc(Br)c2cccnc12 | -3.08% |
| COc1ccc(Cl)cc1NC(=O)c1cccc(N2C(=O)C3CC=CCC3C2=O)c1 (stereo not drawn) | -2.41% |
| Cc1cccc(NC(=O)c2sc3nc4c(c(-c5ccco5)c3c2N)CCC4)c1 | 20.8% |
| CS(=O)(=O)c1ccc2nc(NC(=O)CN3CCCCCC3)sc2c1 | -1.48% |
| Cc1cc(C(F)(F)F)n2ncc(-c3ccccc3)c2n1 | 6.21% |
| COc1ccc(CN2C3CCCC2CC(NC(=O)c2cccc(F)c2)C3)cc1 (stereo not drawn) | -1.01% |
| CC1Cc2ccccc2N1C(=O)CSc1nnc(C2CC2)n1C (stereo not drawn) | -2.64% |
| CN1/C(=C\C(=O)c2cccnc2Cl)C(C)(C)c2ccccc21 | 17.7% (active) |
| O=C(CNc1cccc(S(=O)(=O)N2CCCCC2)c1)Nc1ccccc1F | -2.83% |
| O=C(Nc1cccnc1)c1cccc(S(=O)(=O)N2CCCC2)c1 | 3.36% |
| O=C(CSc1nnnn1-c1ccc2c(c1)CCC2)Nc1ccc2c(c1)OCCO2 | 22.4% (active) |
| CCn1ccnc1CN(C)Cc1nc(-c2ccc3c(c2)OCO3)no1 | 28.4% (active) |
| CCOc1ccc(C(=O)Nc2c3c(nn2-c2ccccc2)CS(=O)(=O)C3)cc1 | -1.43% |
| Oc1ccccc1N1CCN(c2ncnc3sc(-c4ccccc4)cc23)CC1 | 9.53% |
| Cc1cc(OCC(=O)Nc2c(C)n(C)n(-c3ccccc3)c2=O)ccc1[N+](=O)[O-] | 1.26% |
| Cc1ccnc(N2C(=O)c3ccc([N+](=O)[O-])cc3C2=O)c1 | -0.576% |

| SMILES | max response |
| --- | --- |
| CCOc1ccc2nc(C(=O)N3CCCC(C)C3)sc2c1 (stereo not drawn) | 105% (active) |
| O=C(Nc1ccccc1Cl)Nc1cccc2cccnc12 | 31.2% (active) |
| COc1ccc(OC)c(CNC(=O)CCc2nc(-c3cccs3)no2)c1 | -2.6% |
| Cn1cc(CCC(=O)NC2CC2)c2ccccc21 | -2.88% |
| Cc1csc(SCC(=O)Nc2sccc2C#N)n1 | 2.13% |
| Cc1ccc(N(CC(=O)Nc2cccc(N(C)S(C)(=O)=O)c2)S(C)(=O)=O)cc1 | -1.08% |
| CCOC(=O)CCCN1CC(O)=C(c2nc3ccccc3s2)C1=N | 6.59% |
| Nc1nc(SCC(=O)NCCN2CCOCC2)nc2sc3c(c12)CCC3 | -2.27% |
| COC(=O)Nc1ccc(S(=O)(=O)Nc2cc(OC)nc(OC)n2)cc1 | 8.38% |
| Cn1c(Cn2nnc3ccccc32)nnc1SCC(=O)c1ccccc1F | 1.74% |
| COc1cccc(-c2cccc(NC(=O)C3CCN(C4CCC4)CC3)c2)c1 | -2.09% |
| Cn1cc(C(=O)c2ccc(Cl)cc2Cl)cc1C(=O)NN | -5.78% |
| COc1ccc(NC(=O)CN2C(=O)CSc3ccc(S(=O)(=O)N4CCC(C)CC4)cc32)cc1 | 9.42% |
| COc1ccccc1C(=O)NNC(=O)c1ccc(NC(=O)c2ccccc2)cc1 | -2.29% |
| O=C(C1CCC(=O)N(C2CC2)C1)N1CCN(c2ccc(Cl)cc2)CC1 (stereo not drawn) | -2.23% |
| Cc1cccc(N2CCN(C(=O)c3cccc(S(=O)(=O)N4CCc5ccccc5C4)c3)CC2C)c1 (stereo not drawn) | 1.1% |
| CCn1cc(C(=O)NCCO)c(=O)c2cc(F)c(N3CCN(C)CC3)cc21 | 1.78% |
| COc1ccc(C(=O)Nc2ccc(NC(=O)C(C)C)nc2)cc1 | 2.34% |
| CC(C)CC(=O)NC(=S)Nc1ccc(F)cc1F | 23.2% (active) |
| CCC(C(=O)NCCC(C)C)N(Cc1ccccc1Cl)C(=O)c1snc(C(N)=O)c1N (stereo not drawn) | -2.42% |
| COc1ccc(OCC(=O)NCCS(=O)(=O)N2CCN(c3ccc(F)cc3)CC2)cc1 | 13.1% |

| SMILES | max response |
| --- | --- |
| O=C(c1cccs1)C1C(c2ccc(Br)cc2)NC(=S)NC1(O)C(F)(F)F (stereo not drawn) | 29.2% (active) |
| COc1ccc(CCCc2nnc(SCc3nc4ccccc4c(=O)[nH]3)n2C)cc1 | 1.63% |
| CCCOc1ccc(N/C=C/C(=O)C(C)(C)C)cc1 | 33% (active) |
| CCOC(=O)C1=C(O)/C(=C/c2cc(C)n(-c3ccccc3)c2C)N=C1C | 10.2% (active) |
| COc1cc(OC)cc(-c2nnc(SCC(=O)Nc3ccc(C(=O)O)cc3)s2)c1 | -1.06% |
| Cc1cccnc1NC(=O)Cn1c(=O)oc2ccccc21 | -0.475% |
| CCCC(=O)n1nc(-c2ccccc2)nc1N | -1.34% |
| CC(=O)Nc1cccc(Nc2nc(-c3cccs3)nc3ccccc23)c1 | 13.3% |
| COc1ccc(-n2c(SCC(=O)NCc3ccco3)nnc2-c2c[nH]c3ccccc23)cc1 | 1.31% |
| CCC1=NN2C(=N)/C(=C/c3cc(C)n(-c4ccccc4)c3C)C(=O)N=C2S1 | 4.37% |
| C[C@H](NC(=O)[C@@H]1Cc2ccccc2CN1C(=O)OC(C)(C)C)C(=O)NC1CCCC1 | 0.878% |
| COC(=O)/C=C/C(=O)NCc1ccco1 | -1.68% |
| O=C(CSc1cccc[n+]1[O-])c1ccc(-c2ccccc2)cc1 | 44.8% (active) |
| CC(NC(=O)COC(=O)c1ccc2c(c1)OCO2)c1ccccc1 (stereo not drawn) | 7.94% |
| COc1ccccc1Oc1ccc(S(=O)(=O)Nc2cccnc2)cc1 | -1.76% |
| CCOC(=O)c1cc(=O)c2ccc(OCc3ccccc3)cc2o1 | -0.548% |
| O=[N+]([O-])c1cc([N+](=O)[O-])c(Oc2cc(F)cc(F)c2F)cc1NN1CCCCC1 | 0.495% |
| COc1cccc(/C=C/c2ccc3ccccc3n2)c1OC(C)=O | 28.2% (active) |
| CC(C)CC(=O)NC(=S)Nc1cc(C(=O)O)ccc1Cl | -4.75% |
| Cc1cccc(OCC(=O)NCCNC(=O)c2cccnc2)c1 | -6.99% |
| CCc1ccc(NC(=O)Cn2ncn3c(cc4ccccc43)c2=O)cc1 | -4.36% |
